LASV entry inh: blocks Lassa virus binding to or entry into cells | Lassa virus pseudotype entry inhibition, cell reporter | Potency, µM (titrated, usually from 37.9 µM), inactives show at the top dose activity change, negative = inhibition, usual class: inhibitors | actives 1.2% (n = 300,000); calls by dose curve; tested in HEK293 cells; further: potency means the concentration at half of the fitted maximal effect; nearly all actives have a fitted effect of over 50% in size
Pf growth 48h: inhibits P. falciparum growth in the first generation, 48 h | Potency, µM (series often up to 28.7 µM), without a hit: at the top dose activity change, negative = inhibition, hits mostly inhibitors | P. falciparum luciferase growth in erythrocytes, 48 h | actives 5.9% (n = 310,000); further: potency means the concentration at half of the fitted maximal effect
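Firefly luciferase activity from engineered P. falciparum reports growth; inhibitors lower the luminescent signal. Cultures contained 2% hematocrit erythrocytes at 0.1% final parasitemia.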
HCV inh: HCV inhibition; Potency, µM (top dose mostly 41.8 µM), for the others: top-dose activity change, negative = inhibition, most hits filed as inhibitors; actives 3.4% (n = 340,000); AID 651820; Huh7.5.1 HCVcc-Cre infection, luciferase reporter, 44 h; further: potency means the concentration at half of the fitted maximal effect
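Infectious HCVcc-Cre (~0.5 moi) was added to cells just after compound, with cells seeded 4 h earlier at 1,000 per well. Luciferase activity after 44 h culture reported infection; substrate was incubated 15 min at room temperature before reading.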
HCMV antiviral: inhibitors of human cytomegalovirus | actives 4.5% (n = 410,000) | activity change, negative = inhibition, % at 57.5 µM | HFF cells, HCMV-luciferase reporter, 72 h; active compounds read low; in the data active means activity change below about -60%; inconclusive means no clear call, values can overlap the other calls; inactive means above about -39%
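Two compound doses tested in HFFs infected with HCMV-luciferase, MOI 1 PFU/cell, 72 h at 37C. Lysate luminescence read with OneGlo; data normalized against buffer-only and 10uM Salinomycin inhibitor controls.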
Pf growth 96h: P. falciparum growth inhibition at 96 hours; actives 6.9% (n = 320,000); AID 504834; P. falciparum luciferase reporter growth, 96 h; Potency, µM (doses to about 28.7 µM), without a hit: at the top dose activity change, negative = inhibition, hits mostly inhibitors; further: potency means the concentration at half of the fitted maximal effect
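Two-generation exposure (96 h) targets delayed-death phenotype. Reporter parasites carrying integrated firefly luciferase, in red cells at 2% hematocrit and 0.05% parasitemia final, kept at 37 C, 5% CO2; luminescence loss indicates inhibition.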
MARV entry inh: Marburg virus entry inhibition | Marburg virus pseudotyped entry inhibition, cell reporter | Potency, µM (doses to about 37.8 µM), for inactives: top-dose activity change, negative = inhibition, usual class: inhibitors | actives 1.8% (n = 300,000); calls by dose curve; tested in HEK293 cells; further: potency means the concentration at half of the fitted maximal effect
Numbers without * were called inactive; ? = inconclusive; nt = no result shown; [ ] = remark or other dose. Hits are enriched below; roughly 14% of the tested compounds scored in any of these assays. Unless noted, the call rests on the fitted dose curve; in most records, active means well fitted inhibition curve with a large enough effect; inconclusive means small, poorly fitted or top-dose-only effect, or another doubt; inactive means no such curve, though single readings can be large or run the other way. On the % scale 0 is the no-effect control and ±100 the full control effect.

SMILES | LASV entry inh | Pf growth 48h | HCV inh | HCMV antiviral | Pf growth 96h | MARV entry inh
O=C1[C@@H]2Cc3c([nH]c4ccccc34)C(c3cccc([N+](=O)[O-])c3)N2C(=O)CN1C1CCN(Cc2ccccc2)CC1 (stereo partly drawn) | nt | 9.3µM* | nt | -4 | 15µM* | nt
COc1ccccc1C(=O)OCc1cc(=O)n2nc(C(C)C)sc2n1 | -23%[46.1 µM] | nt | nt | 1 | nt | nt
CCN(CC)CCCN(Cc1cc2cc3c(cc2[nH]c1=O)OCO3)C(=O)Nc1ccccc1OC | 17% | ? | 3% | -12 | 10µM* | 0%
COc1ccc2nc3cc(Cl)ccc3c(C#N)c2c1 | 25% | ? | 11% | -21 | ? | -1%[46.1 µM]
Cc1ccc(NC(=O)c2ccccc2)cc1-n1cnnn1 | -1%[46.1 µM] | ? | 10% | -73* | ? | 0%[46.1 µM]
O=NCc1ccc([N+](=O)[O-])o1 | nt | ? | nt | nt | 13µM* | nt
COc1ccccc1NS(=O)(=O)c1cccc(C(=O)N/N=C/c2cn(-c3ccccc3)nc2-c2ccccc2)c1 | -1% | 2.1µM* | ? | ? | 2.9µM* | ?
Cc1ccc(S(=O)(=O)/N=C(/c2ccccc2)N2CCOCC2)c(C)c1 | -3%[46.1 µM] | -41%[1.15 µM] | 6% | -16 | 5.9µM* | ?
COc1cc(NC(=O)c2csc(-c3ccncc3)n2)cc(C(=O)Nc2cccc(C(F)(F)F)c2)c1 | nt | ? | 7%[8.37 µM] | -16 | 5.2µM* | nt
COC(=O)CC=C1c2ccc(OC)cc2[C@@H](OC)[C@@H]1C | ? | nt | nt | nt | nt | 4%[14.2 µM]
COc1ccc(NC(=O)/C(Cl)=C(/Cl)S(=O)(=O)Cc2ccccc2)cn1 | 22µM* | nt | 3.5µM* | -105* | -13% | ?
CC1CC(C)CN(CC(O)COCCOc2ccc(Br)cc2)C1 (stereo not drawn) | ? | 9.3µM* | ? | -34 | ? | 13µM*
CN1CCN(CCCN2c3ccccc3Sc3ccc(Cl)cc32)CC1 | 9.2µM* | 9.3µM* | ? | -29 | 9.3µM* | 10µM*
Cc1c(C(=O)Nc2nc(-c3ccc(F)cc3)ns2)oc2ccc(Br)cc12 | ? | nt | nt | 152 | nt | -2%[46.1 µM]
CCOC(=O)c1ccc(NC(=O)CSc2nnc(-c3ccncc3)n2-c2ccccc2)cc1 | 21%[46.1 µM] | nt | nt | 3 | nt | nt
COc1ccccc1NC(=O)CSCc1nc2ccccc2[nH]1 | 3% | ? | -2% | 55 | 12µM* | 10%
CCCN1C/C(=C/c2cccc([N+](=O)[O-])c2)C(=O)/C(=C/c2cccc([N+](=O)[O-])c2)C1 | 2µM* | 15µM* | ? | -105* | ? | ?
COc1ccc(OC)c(-c2csc(NC(=O)C3c4ccccc4Oc4ccccc43)n2)c1 | ? | -7% | ? | -66* | 0% | -7%
CCC(=O)c1cn(CC(=O)Nc2ccccc2F)c2ccccc12 | -1% | -1% | -27% | -15 | ? | -1%
CC1(C(=O)NCCc2ccccc2)Cc2c(-c3ccccc3)ccnc2O1 (stereo not drawn) | nt | nt | nt | -20 | nt | nt
COc1ccc(C(=O)NC2CC2)cc1OC1CCN(Cc2ccccc2)CC1 | 10% | -15% | 10% | nt | ? | 14%
CCCCN1C(=O)c2[nH]nc(-c3ccccc3O)c2C1c1ccc(C(C)(C)C)cc1 (stereo not drawn) | ? | nt | nt | 28 | nt | 10%[46.1 µM]
O=C(CNc1ccc2ccccc2c1)N/N=C/c1ccc([N+](=O)[O-])o1 | -9% | 9.3µM* | ? | 2 | 3.3µM* | -15%[46.1 µM]
c1ccc2oc(-c3ccc(Nc4nc(N5CCOCC5)nc(N5CCOCC5)n4)cc3)nc2c1 | ? | nt | ? | -23 | nt | ?
COc1ccc(CC2S/C(=N/N=C/c3ccc(O)cc3)NC2=O)cc1 (stereo not drawn) | 1.5µM* | 20% | ? | -11 | 43% | 8%
SMILES | LASV entry inh | Pf growth 48h | HCV inh | HCMV antiviral | Pf growth 96h | MARV entry inh
CC1(C(=O)Nc2ccc3c(c2)OCO3)CCN1C(=O)CC1CC1 (stereo not drawn) | nt | nt | nt | -9 | nt | nt
CC(=O)c1ccc(COC(=O)c2cc3ccccc3oc2=O)cc1 | nt | 6% | 3% | 7 | 13µM* | nt
COc1ccc2cc(CN(CCc3ccccc3)Cc3nnnn3CC3CCCO3)c(=O)[nH]c2c1 (stereo not drawn) | ? | 9.3µM* | -21% | 7 | 124% | 1%
Cc1nc(C)c(CC(=O)N2CCc3c([nH]c4ccccc34)C2c2ccccn2)s1 (stereo not drawn) | -2% | ? | 5% | 1 | 10µM* | ?
CN1CCN(C(c2ccccc2)c2ccccc2)CC1 | nt | ? | ? | 46 | 6% | nt
COc1ccc(Cc2nnc(NC(=O)c3ccccc3C)s2)cc1 | nt | 34% | -2% | -17 | 2.1µM* | nt
O=C(Nc1cccc(Cl)c1)Nc1ccc2nc(-c3ccc(F)c(Cl)c3)nn2c1 | nt | nt | nt | 80 | nt | nt
COc1cccc(S(=O)(=O)Nc2ccc3c(c2)C(=O)N(C)C[C@H](OC)[C@H](C)CN(Cc2ccccc2F)[C@@H](C)CO3)c1 | nt | nt | nt | -9 | nt | nt
COc1ccc(NS(=O)(=O)c2cc(NC(=O)C3CCCO3)ccc2N2CCCC2)cc1 (stereo not drawn) | 27%[46.1 µM] | -3% | 11% | -1 | -23% | 7%[46.1 µM]
OC[C@@H]1CN(Cc2ccco2)C[C@H](n2cnc3c(N4CCN(c5ccccc5)CC4)ncnc32)O1 | nt | nt | nt | -24 | nt | nt
COc1ccc(N(CC(=O)N2CC=C(c3ccccc3)CC2)S(=O)(=O)c2c(C)noc2C)cc1 | nt | nt | -7% | -9 | 3.7µM* | nt
COc1ccc(Nc2cc(C(=O)NCc3ccccn3)c3ccccc3n2)c(OC)c1 | nt | 33% | nt | nt | 13µM* | nt
CCOc1ccccc1CNC(=O)C1CCCN(c2nn3c(=O)cc(C)nc3s2)C1 (stereo not drawn) | 10%[46.1 µM] | ? | 2% | -6 | 15µM* | 17%[46.1 µM]
Cc1ccc(NC(=O)c2sc(-n3nc(C)c(CCC(C)C)c3C)nc2C)cc1C | 0%[46.1 µM] | nt | nt | 5 | nt | 1%[46.1 µM]
Cc1cc(C(=O)N2CCCc3ccccc32)ccc1[N+](=O)[O-] | -22%[46.1 µM] | 11% | 2% | 7 | 39% | 0%[46.1 µM]
Cn1nnnc1SCC(=O)N1CCN(c2ccc(Cl)cc2)CC1 | -1% | -18% | -6% | -40 | 68% | -15%
CCOC(=O)c1ccc(N2C(=O)c3[nH]nc(-c4ccc(C)cc4)c3C2c2ccc(O)cc2)cc1 (stereo not drawn) | ? | nt | nt | -74* | nt | 10µM*
CCOC(=O)C(CO)(NC(C)=O)C(=O)OCC | 22% | 5% | -6% | 103 | 0.93µM* | -1%

Source: PubChem BioAssay
